Source: PubChem BioAssay (EPA / NIEHS)
Several values for one entry are separate records, joined by “and”; a condition that tells them apart may be missing. Equal entries are not always repeated. More than one record can exist for a structure, and the calls need not agree. Activity calls are given as the source filed them. Rule for the calls: active = hit-call score of the fitted dose curve at least 0.9, where 1 is the maximum; inactive = score below 0.9.

Columns and labels:
[1] = read-out: Matrix Metallopeptidase 1 (MMP1), MMP1 (gene 4312); assay: BSK_MyoF_MMP1: BioMAP Diversity Plus: MyoF Assay for Matrix Metallopeptidase 1 (MMP1) Biomarker Activity (AID 2284268); settings: primary human lung fibroblasts
Summary of the method: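 Human lung fibroblasts (MyoF system) exposed to chemical for 24 h in 96-well format; MMP1 biomarker quantified by ELISA, with activity fitted in the positive direction relative to DMSO baseline.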

[2] = read-out: TIMP metallopeptidase inhibitor 1 (TIMP1), TIMP1 (gene 7076); assay: BSK_MyoF_TIMP1: BioMAP Diversity Plus: MyoF Assay for TIMP metallopeptidase inhibitor 1 (TIMP1) Biomarker Activity (AID 2284269); settings: primary human lung fibroblasts
Summary of the method: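 TIMP-1 levels were determined by ELISA in human lung fibroblasts treated for 24 h. DMSO served as negative control and baseline for upward curve fitting.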

[3] = read-out: Matrix Metallopeptidase 3 (MMP3), MMP3 (gene 4314); assay: BSK_BF4T_MMP3: BioMAP Diversity Plus: BF4T Assay for Matrix Metallopeptidase 3 (MMP3) Biomarker Activity (AID 2284271); settings: primary human bronchial epithelial cells with fibroblasts
Summary of the method: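 MMP-3 level read by ELISA after 24 h chemical exposure of bronchial epithelial cell/dermal fibroblast co-cultures, fitted upward relative to DMSO. Parallel cultures stained with 0.1% SRB after TCA fixation gauge overt cytotoxicity.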

[4] = read-out: Tissue plasminogen activator (tPA), PLAT (gene 5327); assay: BSK_BF4T_tPA: BioMAP Diversity Plus: BF4T Assay for Tissue plasminogen activator (tPA) Biomarker Activity (AID 2284272); settings: primary human bronchial epithelial cells with fibroblasts
Summary of the method: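 tPA level quantified by ELISA at 24 h post-treatment in bronchial epithelial/dermal fibroblast co-cultures, gain of signal scored against DMSO baseline. Parallel cultures stained with 0.1% SRB (560 nm) to flag overt cytotoxicity.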

[5] = BSK_BF4T_SRB: Viability Assessment in the BioMAP Diversity Plus: BF4T Assay (AID 2284274); settings: primary human bronchial epithelial cells with fibroblasts
Summary of the method: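 Cytotoxicity measured as total protein: cells fixed with 10% TCA, stained with 0.1% SRB, read at 560 nm. Bronchial epithelial/dermal fibroblast co-culture, 24 h after dosing, with positive-direction fitting relative to DMSO.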

[6] = read-out: urokinase Plasminogen Activator (uPA), PLAU (gene 5328); assay: BSK_BF4T_uPA: BioMAP Diversity Plus: BF4T Assay for urokinase Plasminogen Activator (uPA) Biomarker Activity (AID 2284275); settings: primary human bronchial epithelial cells with fibroblasts
Summary of the method: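 uPA levels measured by ELISA at 24 hours in BF4T cultures (bronchial epithelial cells plus dermal fibroblasts) and compared with DMSO; cytotoxicity tracked in parallel cultures by sulforhodamine B staining.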

[7] = read-out: Matrix Metallopeptidase 9 (MMP9), MMP9 (gene 4318); assay: BSK_BF4T_MMP9: BioMAP Diversity Plus: BF4T Assay for Matrix Metallopeptidase 9 (MMP9) Biomarker Activity (AID 2284276); settings: primary human bronchial epithelial cells with fibroblasts
Summary of the method: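 MMP-9 levels were measured by ELISA after 24 h exposure of bronchial epithelial cell/dermal fibroblast co-cultures, with DMSO as baseline. Parallel cultures were stained with 0.1% SRB after TCA fixation, read at 560 nm, to flag overt cytotoxicity.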

[8] = read-out: Interleukin-8 (IL8), CXCL8 (gene 3576); assay: BSK_IMphg_IL8: BioMAP Diversity Plus: IMphg Assay for Interleukin-8 (IL8) Biomarker Activity (AID 2284277); settings: primary human endothelial cells with macrophages
Summary of the method: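 IL-8 levels were measured by ELISA 24 h after dosing in primary human venular endothelial cell–macrophage cultures, referenced to DMSO; parallel SRB staining monitored overt cytotoxicity.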

[9] = read-out: Intercellular Adhesion Molecule 1 (ICAM1), ICAM1 (gene 3383); assay: BSK_BE3C_ICAM1: BioMAP Diversity Plus: BE3C Assay for Intercellular Adhesion Molecule 1 (ICAM1) Biomarker Activity (AID 2284278); settings: primary human bronchial epithelial cells;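 note: cell-surface ICAM-1 protein level quantified by ELISA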
Summary of the method: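 ICAM-1 quantified by ELISA and fitted against DMSO baseline, 24 h post-dosing in BE3C cultures of primary human lung bronchial epithelial cells. Cytotoxicity checked in parallel cultures by total protein SRB staining.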

[10] = read-out: Interferon-inducible T-cell alpha chemoattractant (ITAC), CXCL11 (gene 6373); assay: BSK_BE3C_ITAC: BioMAP Diversity Plus: BE3C Assay for Interferon-inducible T-cell alpha chemoattractant (ITAC) Biomarker Activity (AID 2284279); settings: primary human bronchial epithelial cells
Summary of the method: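 The assay measures I-TAC levels by ELISA in human primary bronchial epithelial cell cultures 24 hours after chemical treatment. Values reflect signal increase over the DMSO baseline.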

[11] = read-out: Interleukin-8 (IL8), CXCL8 (gene 3576); assay: BSK_BE3C_IL8: BioMAP Diversity Plus: BE3C Assay for Interleukin-8 (IL8) Biomarker Activity (AID 2284280); settings: primary human bronchial epithelial cells
Summary of the method: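 Dose human bronchial epithelial cells with chemical; incubate 24 h; quantify IL-8 by ELISA; fit response upward versus DMSO controls.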

[12] = read-out: KRT18 (gene 3875); assay: BSK_BE3C_Keratin818: BioMAP Diversity Plus: BE3C Assay for Keratin 818 Biomarker Activity (AID 2284282); settings: primary human bronchial epithelial cells
Summary of the method: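 ELISA readout of Keratin 8/18 in human primary bronchial epithelial cultures after 24 h chemical exposure, DMSO baseline. Parallel SRB staining (0.1%, TCA-fixed, 560 nm) served as cytotoxicity check.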

[13] = read-out: Matrix Metallopeptidase 9 (MMP9), MMP9 (gene 4318); assay: BSK_BE3C_MMP9: BioMAP Diversity Plus: BE3C Assay for Matrix Metallopeptidase 9 (MMP9) Biomarker Activity (AID 2284283); settings: primary human bronchial epithelial cells
Summary of the method: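 MMP9 is measured by ELISA after a 24 h compound exposure of primary human bronchial epithelial cultures. Parallel SRB staining gives overt cytotoxicity. Values fitted in the positive direction against DMSO.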

[14] = read-out: Plasminogen activator inhibitor-1 (PAI1), SERPINE1 (gene 5054); assay: BSK_CASM3C_PAI1: BioMAP Diversity Plus: CASM3C Assay for Plasminogen activator inhibitor-1 (PAI1) Biomarker Activity (AID 2284284); settings: primary human coronary artery smooth muscle cells;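 note: PAI-1 protein level measured by ELISA 24 h after dosing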
[15] = read-out: Monocyte Chemoattractant Protein-1 (MCP1), CCL2 (gene 6347); assay: BSK_hDFCGF_MCP1: BioMAP Diversity Plus: hDFCGF Assay for Monocyte Chemoattractant Protein-1 (MCP1) Biomarker Activity (AID 2284285); settings: primary human foreskin fibroblasts
Summary of the method: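 MCP-1 ELISA readout was taken 24 hours after dosing primary human dermal fibroblasts in the hDFCGF system, with DMSO as baseline. Parallel sulforhodamine B staining of total protein tracked overt cytotoxicity.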

[16] = read-out: Vascular cell adhesion molecule 1 (VCAM1), VCAM1 (gene 7412); assay: BSK_IMphg_VCAM1: BioMAP Diversity Plus: IMphg Assay for Vascular cell adhesion molecule 1 (VCAM1) Biomarker Activity (AID 2284286); settings: primary human endothelial cells with macrophages
Summary of the method: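 ELISA read-out of VCAM-1 on venular endothelial cell/macrophage co-cultures at 24 h post-treatment, with DMSO as baseline and positive-direction fitting. Parallel sulforhodamine B total-protein staining (560 nm) served as the overt cytotoxicity measure.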

[17] = read-out: Intercellular Adhesion Molecule 1 (ICAM1), ICAM1 (gene 3383); assay: BSK_hDFCGF_ICAM1: BioMAP Diversity Plus: hDFCGF Assay for Intercellular Adhesion Molecule 1 (ICAM1) Biomarker Activity (AID 2284287); settings: primary human foreskin fibroblasts
Summary of the method: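 ICAM-1 ELISA readout 24 h after dosing, DMSO as baseline, in human dermal foreskin fibroblast cultures. Cytotoxicity checked in parallel wells by SRB staining (0.1% SRB, 10% TCA fixation, 560 nm).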

[18] = read-out: CD40, CD40 (gene 958); assay: BSK_IMphg_CD40: BioMAP Diversity Plus: IMphg Assay for CD40 Biomarker Activity (AID 2284288); settings: primary human endothelial cells with macrophages
Summary of the method: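 ELISA read-out of cell-surface CD40 at 24 h in human venular endothelial cell/macrophage co-cultures. Activity fitted in the positive direction against DMSO; parallel SRB staining (560 nm) gauges overt cytotoxicity.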

[19] = read-out: TIMP metallopeptidase inhibitor 2 (TIMP2), TIMP2 (gene 7077); assay: BSK_hDFCGF_TIMP2: BioMAP Diversity Plus: hDFCGF Assay for TIMP metallopeptidase inhibitor 2 (TIMP2) Biomarker Activity (AID 2284289); settings: primary human foreskin fibroblasts
Summary of the method: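 Primary human foreskin fibroblasts in the hDFCGF system, dosed for 24 h; TIMP-2 level measured by ELISA, fitted in the positive direction against DMSO; cytotoxicity checked in parallel by sulforhodamine B total protein staining.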

[20] = read-out: Macrophage colony-stimulating factor (MCSF), CSF1 (gene 1435); assay: BSK_IMphg_MCSF: BioMAP Diversity Plus: IMphg Assay for Macrophage colony-stimulating factor (MCSF) Biomarker Activity (AID 2284293); settings: primary human endothelial cells with macrophages
Summary of the method: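 M-CSF was measured by ELISA in human venular endothelial cell/macrophage co-cultures dosed for 24 hours. Sulforhodamine B staining of parallel cultures assessed cytotoxicity; data fitted against DMSO baseline.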

Measured: AC50

ClC(Cl)=C(c1ccc(Cl)cc1)c1ccccc1Cl
active: [1] 9.59 µM | [2] 5.76 µM

O=C(O)C(F)(F)OC(F)(F)C(F)(F)OC(F)(F)F
inactive: [1] | [2] | [3] | [4] | [5] | [6] | [7] | [8] | [9] | [10] | [11] | [12] | [13] | [14] | [15] | [16] | [17] | [18] | [19] | [20]
active: [8] 22 µM

OCC(F)(F)OC(F)(F)C(F)(F)OC(F)(F)C(F)(F)OC(F)(F)F
active: [1] 19.9 µM and 18.3 µM | [2] 22.3 µM and 27.8 µM | [16] 47.7 µM | [17] 19.2 µM | [18] 7.58 µM and 49.2 µM | [20] 43 µM and 18.8 µM
inactive: [3] | [4] | [5] | [6] | [7] | [8] | [9] | [10] | [11] | [12] | [13] | [14] | [15] | [16] | [17] | [19]

O=C(O)C(F)(F)C(F)(F)C(=O)O
inactive: all assays above

COP(=O)(O)OC
inactive: [1] | [2]

CC(O)C(F)(F)C(F)(F)F (stereo not drawn)
active: [18] 2.17 µM
inactive: [1] | [2] | [3] | [4] | [5] | [6] | [7] | [8] | [9] | [10] | [11] | [12] | [13] | [14] | [15] | [16] | [17] | [18] | [19] | [20]
